In PubChem BioAssay (NCI):
This is part of a sample that, as a whole, favours compounds with a hit. Of some 79,000 tested, about 15% had one in any assay. The source made the active and inactive calls. No stated cut-off is given here; in the data, active means growth inhibition above about 70%; inactive means the rest.

Columns and labels:
[1] = NCI Yeast Anticancer Drug Screen. Data for the rad52 strain (AID 147);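 further: 0% = growth of vehicle-treated control cultures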; details: S. cerevisiae rad52 mutant growth inhibition, stronger effect = higher value
Summary of the method: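 Measured: yeast growth inhibition. System: strain with a defined DNA damage repair alteration. Reference: vehicle-treated control cultures.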

[2] = NCI Yeast Anticancer Drug Screen. Data for the wt1 strain (AID 149);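 further: 0% = growth of vehicle-treated wt1 cultures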; details: S. cerevisiae wt1 strain (SPY 50644) growth inhibition, stronger effect = higher value
Summary of the method: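 Measured: growth of wt1 yeast under compound versus vehicle treatment, reported as inhibition.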

[3] = NCI Yeast Anticancer Drug Screen. Data for the rad50EPP+ strain (AID 151);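 further: 0% = growth of vehicle-treated control cultures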; details: S. cerevisiae rad50 mutant strain, stronger effect = higher value
Summary of the method: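 One strain with a rad50 alteration (rad50EPP+) was compound-treated, its growth then compared to that of vehicle controls.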

[4] = NCI Yeast Anticancer Drug Screen. Data for the mgt1 strain (AID 153); details: S. cerevisiae mgt1 mutant growth inhibition, stronger effect = higher value
Summary of the method: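 After exposure of the mgt1 yeast mutant to compound, growth was measured and reported as inhibition compared with vehicle controls.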

[5] = NCI Yeast Anticancer Drug Screen. Data for the rad50 strain (AID 155);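 further: 0% = growth of vehicle-only cultures of the same strain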; details: S. cerevisiae rad50 strain growth inhibition, stronger effect = higher value
Summary of the method: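 Growth of the mutant yeast was measured after compound exposure and referenced to vehicle-treated cultures.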

[6] = NCI Yeast Anticancer Drug Screen. Data for the mec2-1 strain (AID 157); details: S. cerevisiae mec2-1 strain, stronger effect = higher value
Summary of the method: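 Test agents were screened against the mec2-1 yeast strain, with defined DNA repair or cell cycle alteration. Growth was scored as inhibition against vehicle-only controls.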

[7] = NCI Yeast Anticancer Drug Screen. Data for the rad14 strain (AID 159);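 further: 0% = growth of vehicle-treated control cultures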; details: S. cerevisiae rad14 strain growth inhibition, stronger effect = higher value
Summary of the method: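 Here, inhibition of yeast growth was measured after compound exposure, using a strain with a genetic defect in DNA damage repair and vehicle-treated cultures as the reference.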

[8] = NCI Yeast Anticancer Drug Screen. Data for the sgs1 mgt1 strain (AID 161);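 further: 0% = growth of cultures given vehicle only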; details: S. cerevisiae sgs1 mgt1 strain, stronger effect = higher value
Summary of the method: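 Genetically altered yeast, compound exposure, growth inhibition relative to vehicle.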

[9] = NCI Yeast Anticancer Drug Screen. Data for the CLN2oe strain (AID 163);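 further: 0% = growth of vehicle-only control cultures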; details: S. cerevisiae CLN2oe strain, stronger effect = higher value
Summary of the method: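 Here, growth inhibition in a cell-cycle-altered yeast strain after compound exposure was quantified against vehicle control growth.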

[10] = NCI Yeast Anticancer Drug Screen. Data for the cln2 rad14 strain (AID 165);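 further: 0% = growth equal to vehicle treated cultures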; details: S. cerevisiae cln2 rad14 strain, stronger effect = higher value
Summary of the method: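 Growth of compound-exposed yeast (cln2 rad14 genotype) measured and expressed as inhibition relative to vehicle.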

[11] = NCI Yeast Anticancer Drug Screen. Data for the bub3 strain (AID 167); details: S. cerevisiae bub3 mutant strain, stronger effect = higher value
Summary of the method: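 Whole-cell yeast assay. The mutant strain was incubated with compounds, and growth inhibition was determined by comparison with vehicle-treated cells.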

[12] = NCI Yeast Anticancer Drug Screen. Data for the wt2 strain (AID 169);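 further: 0% = growth of vehicle-treated yeast cultures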; details: S. cerevisiae wt2 strain growth inhibition, stronger effect = higher value
Summary of the method: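 Genetically defined yeast strains from a DNA-repair/cell-cycle panel were used. Compound-exposed yeast growth was measured, and the inhibition was calculated relative to vehicle treatment.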

[13] = NCI Yeast Anticancer Drug Screen. Data for the mlh1 strain (AID 171);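 further: 0% = growth of vehicle-treated control cultures of the same strain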; details: S. cerevisiae mlh1 strain growth inhibition, stronger effect = higher value
Summary of the method: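 Here the genetically defined yeast mutant is grown with each compound, and the extent to which its growth falls below that of vehicle-exposed cells is reported.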

[14] = NCI Yeast Anticancer Drug Screen. Data for the sgs1 strain (AID 173);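 further: 0% = growth of vehicle-only control cultures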; details: S. cerevisiae sgs1 mutant, stronger effect = higher value
Summary of the method: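 Relative growth inhibition, referenced to vehicle, was determined in a yeast strain with a defined alteration affecting DNA damage repair or cell cycle control after compound exposure.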

[15] = NCI Yeast Anticancer Drug Screen. Data for the mlh1 rad18 strain (AID 175); details: S. cerevisiae mlh1 rad18 strain growth inhibition, stronger effect = higher value
Summary of the method: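 In this whole-cell yeast screen, a strain with altered DNA damage repair is challenged with compound, and its growth is measured against matched vehicle-treated controls.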

[16] = NCI Yeast Anticancer Drug Screen. Data for the rad18 strain (AID 177); details: S. cerevisiae rad18 mutant growth inhibition, stronger effect = higher value
Summary of the method: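 Screen uses a yeast strain with a defined lesion in DNA damage repair; compound effect is read as loss of growth compared to untreated vehicle cultures.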

[17] = at 5.0 µM (retest, dose inferred, filed as 0.5)
[18] = at 50.0 µM (retest, dose inferred, filed as 5.0)

Measured: growth inhibition

Nc1ccc(S(=O)(=O)Nc2nc3c(c(=O)[nH]2)CCCC3)cc1
active: [1]; at 11.0 µM 87% | [1]; at 33.0 µM 99% | [1]; at 100.0 µM 99% | [2]; at 11.0 µM 93% | [2]; at 33.0 µM 99% | [2]; at 100.0 µM 100% | [3]; at 11.0 µM 80% | [3]; at 33.0 µM 99% | [3]; at 100.0 µM 99% | [4]; at 33.0 µM 98% | [4]; at 100.0 µM 99% | [5]; at 11.0 µM 93% | [5]; at 33.0 µM 99% | [5]; [18] 98% | [5]; at 50.0 µM 99.5% | [5]; at 100.0 µM 99% | [6]; at 33.0 µM 99% | [6]; [18] 99% | [6]; at 50.0 µM 99.5% | [6]; at 100.0 µM 99% | [7]; at 11.0 µM 94% | [7]; at 33.0 µM 100% | [7]; at 100.0 µM 100% | [8]; [18] 99% | [8]; at 50.0 µM 99.5% | [9]; at 33.0 µM 99% | [9]; at 100.0 µM 99% | [10]; [18] 99% | [10]; at 50.0 µM 99.2% | [11]; at 11.0 µM 92% | [11]; at 33.0 µM 99% | [11]; [18] 98% | [11]; at 50.0 µM 99.3% | [11]; at 100.0 µM 99% | [12]; at 3.7 µM 73% | [12]; at 11.0 µM 99% | [12]; at 33.0 µM 100% | [12]; at 100.0 µM 100% | [13]; at 11.0 µM 75% | [13]; at 33.0 µM 99% | [13]; at 100.0 µM 99% | [14]; at 11.0 µM 95% | [14]; at 33.0 µM 99% | [14]; at 100.0 µM 99% | [15]; [17] 84% | [15]; [18] 99% | [15]; at 50.0 µM 99.4% | [16]; at 11.0 µM 85% | [16]; at 33.0 µM 99% | [16]; at 100.0 µM 99%
inactive: [1]; at 1.2 µM 14% | [1]; at 3.7 µM 18% | [2]; at 1.2 µM 5% | [2]; at 3.7 µM 31% | [3]; at 1.2 µM 12% | [3]; at 3.7 µM 47% | [4]; at 1.2 µM 2% | [4]; at 3.7 µM 0% | [4]; at 11.0 µM 50% | [5]; at 1.2 µM 21% | [5]; at 3.7 µM 22% | [5]; [17] 31% | [6]; at 1.2 µM 0% | [6]; at 3.7 µM 4% | [6]; [17] 28% | [6]; at 11.0 µM 48% | [7]; at 1.2 µM 19% | [7]; at 3.7 µM 33% | [8]; [17] 44% | [9]; at 1.2 µM 5% | [9]; at 3.7 µM 5% | [9]; at 11.0 µM 21% | [10]; [17] 8% | [11]; at 1.2 µM 33% | [11]; at 3.7 µM 40% | [11]; [17] 14% | [12]; at 1.2 µM 29% | [13]; at 1.2 µM 8% | [13]; at 3.7 µM 20% | [14]; at 1.2 µM 36% | [14]; at 3.7 µM 47% | [16]; at 1.2 µM 33% | [16]; at 3.7 µM 48%

CN(C)/C(=N/C(=S)Nc1ccccc1)SCc1ccccc1
inactive: [1]; at 1.2 µM -3% | [1]; at 3.7 µM -4% | [1]; at 11.0 µM -2% | [1]; at 33.0 µM 6% | [1]; at 100.0 µM 12% | [2]; at 1.2 µM -2% | [2]; at 3.7 µM -3% | [2]; at 11.0 µM 0% | [2]; at 33.0 µM 6% | [2]; at 100.0 µM 6% | [3]; at 1.2 µM 0% | [3]; at 3.7 µM 1% | [3]; at 11.0 µM -5% | [3]; at 33.0 µM 1% | [3]; at 100.0 µM 13% | [4]; at 1.2 µM 1% | [4]; at 3.7 µM 2% | [4]; at 11.0 µM 4% | [4]; at 33.0 µM 11% | [4]; at 100.0 µM 16% | [5]; at 1.2 µM -5% | [5]; at 3.7 µM -5% | [5]; [17] -7% | [5]; at 11.0 µM -7% | [5]; at 33.0 µM 8% | [5]; at 100.0 µM 10% | [6]; at 1.2 µM -5% | [6]; at 3.7 µM -5% | [6]; [17] -1% | [6]; at 11.0 µM -4% | [6]; at 33.0 µM 10% | [6]; at 100.0 µM 16% | [7]; at 1.2 µM -4% | [7]; at 3.7 µM -5% | [7]; at 11.0 µM -2% | [7]; at 33.0 µM 13% | [7]; at 100.0 µM 18% | [8]; [17] 11% | [9]; at 1.2 µM -8% | [9]; at 3.7 µM -11% | [9]; at 11.0 µM -13% | [9]; at 33.0 µM -6% | [9]; at 100.0 µM -1% | [10]; [17] -15% | [10]; [18] 44% | [11]; at 1.2 µM -4% | [11]; at 3.7 µM -2% | [11]; [17] 6% | [11]; at 11.0 µM 3% | [11]; at 33.0 µM 8% | [11]; at 100.0 µM 14% | [12]; at 1.2 µM -2% | [12]; at 3.7 µM -2% | [12]; at 11.0 µM 0% | [12]; at 33.0 µM 11% | [12]; at 100.0 µM 14% | [13]; at 1.2 µM -2% | [13]; at 3.7 µM 0% | [13]; at 11.0 µM 3% | [13]; at 33.0 µM 11% | [13]; at 100.0 µM 20% | [14]; at 1.2 µM -3% | [14]; at 3.7 µM 0% | [14]; at 11.0 µM 7% | [14]; at 33.0 µM 25% | [14]; at 100.0 µM 30% | [15]; [17] -1% | [16]; at 1.2 µM -4% | [16]; at 3.7 µM -1% | [16]; at 11.0 µM 1% | [16]; at 33.0 µM 16% | [16]; at 100.0 µM 24%
active: [5]; [18] 70% | [5]; at 50.0 µM 99.2% | [6]; [18] 76% | [6]; at 50.0 µM 99.7% | [8]; [18] 91% | [8]; at 50.0 µM 99% | [10]; at 50.0 µM 98.8% | [11]; [18] 86% | [11]; at 50.0 µM 99.5% | [15]; [18] 76% | [15]; at 50.0 µM 97.7%

CC(CC/C(=N/O)c1ccccc1)(CC/C(=N\O)c1ccccc1)[N+](=O)[O-] (stereo unspecified)
inactive: [1]; at 1.2 µM 1% | [1]; at 3.7 µM 2% | [1]; at 11.0 µM -4% | [1]; at 33.0 µM 4% | [2]; at 1.2 µM -1% | [2]; at 3.7 µM -5% | [2]; at 11.0 µM -7% | [2]; at 33.0 µM 0% | [2]; at 100.0 µM 26% | [3]; at 1.2 µM -3% | [3]; at 3.7 µM 2% | [3]; at 11.0 µM -1% | [3]; at 33.0 µM 2% | [3]; at 100.0 µM 0% | [4]; at 1.2 µM -5% | [4]; at 3.7 µM -3% | [4]; at 11.0 µM -4% | [4]; at 33.0 µM -5% | [4]; at 100.0 µM 57% | [5]; at 1.2 µM 5% | [5]; at 3.7 µM 3% | [5]; [17] 4% | [5]; at 11.0 µM -1% | [5]; at 33.0 µM 4% | [5]; [18] 66% | [5]; at 50.0 µM 11.4% | [6]; at 1.2 µM -3% | [6]; at 3.7 µM -3%
active: [1]; at 100.0 µM 74% | [5]; at 100.0 µM 74%
